Pf growth 96h = inhibits malaria parasite growth, 96 h; Potency, µM (series often up to 28.7 µM), usual class: inhibitors; P. falciparum luciferase reporter growth, 96 h; AID 504834; 320,000 compounds, 6.9% hits
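Two-generation exposure (96 h) targets delayed-death phenotype. Reporter parasites carrying integrated firefly luciferase, in red cells at 2% hematocrit and 0.05% parasitemia final, kept at 37 C, 5% CO2; luminescence loss indicates inhibition.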
HCMV inh = blocks human cytomegalovirus replication; activity change, negative = inhibition, % at 57.5 µM; 410,000 compounds, 4.5% hits; HFF cells, HCMV-luciferase reporter, 72 h; active compounds read low; in the data active = activity change below about -60%; inconclusive = no clear call, values can overlap the other calls; inactive = above about -39%
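Human foreskin fibroblasts infected with luciferase-reporter HCMV at MOI 1 PFU/cell, compounds at two doses. Luciferase measured 72 h post infection; normalized to buffer-only basal and Salinomycin (10uM) controls.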
HCV inhibitor = HCV inhibition; Huh7.5.1 HCVcc-Cre infection, luciferase reporter, 44 h; Potency, µM (top dose mostly 41.8 µM), most hits filed as inhibitors; 340,000 compounds, 3.4% hits; AID 651820
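Infectious HCVcc-Cre (~0.5 moi) was added to cells just after compound, with cells seeded 4 h earlier at 1,000 per well. Luciferase activity after 44 h culture reported infection; substrate was incubated 15 min at room temperature before reading.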
Sm TGR block = S. mansoni TGR enzyme inhibition; purified TGR, DTNB reduction, TNB absorbance 405 nm; Potency, µM (series often up to 114 µM), usual class: inhibitors; 360,000 compounds, 3% hits; AID 485364; note: nearly all actives have a fitted effect of over 60% in size
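First, TGR (20 nM dispensed) and NADPH were mixed with compound. Second, a 15 min room-temperature incubation followed. Third, further NADPH and then DTNB were added to start the reaction. Finally, TNB absorbance was monitored kinetically.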
SARS PLP yeast = inhibitors of SARS-CoV papain-like protease in yeast; S. cerevisiae expressing SARS-CoV PLpro, growth rescue; 330,000 compounds, 0.19% hits; Potency, µM (highest dose often 32.9 µM), most hits filed as activators; calls by dose curve; note: nearly all actives have a fitted effect of over 55% in size
Pf growth 48h = P. falciparum growth inhibition at 48 hours (one generation); 310,000 compounds, 5.9% hits; P. falciparum luciferase growth in erythrocytes, 48 h; Potency, µM (series often up to 28.7 µM), usual class: inhibitors
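Cell-based growth assay: transgenic P. falciparum expressing firefly luciferase, cultured in red cells within RPMI 1640 containing 0.5% w/v Albumax, 24 mM bicarbonate and gentamycin. A drop in luciferase activity indicates inhibition.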
Of the large screens only hits and unclear results are named; the others gave an inactive call. Shown are actives, neighbours in structure and some others; about 15% of the full set was active somewhere. Unless noted, calls come from the whole dose curve; as a rule, active = well fitted curve in the direction sought with a large enough effect; inconclusive = small, poorly fitted or top-dose-only effect, or another doubt; inactive = no such curve, though single readings can be large; an effect the other way counts as inactive or inconclusive.

CCS(=O)(=O)c1nc(S(=O)(=O)c2ccc(Cl)cc2)c(N2CCc3ccccc3C2)s1	Pf growth 96h 2.94µM, HCMV inh -72.5, Sm TGR block inconclusive, Pf growth 48h 9.28µM
COc1ccc(CCN2CCCC(CN(C)Cc3cc(Cl)c(O)c(OC)c3)C2)cc1 (configuration not stated)	HCV inhibitor inconclusive, Sm TGR block 50µM, Pf growth 48h 2.3µM
O=C(Cc1ccc(NC(=O)C2CCN(C(=O)CCc3ccccc3)CC2)cc1)Nc1ccc(C(=O)N2CCOCC2)cc1	none (no result: Pf growth 96h, Sm TGR block, SARS PLP yeast, Pf growth 48h)
CCN(CC)S(=O)(=O)c1ccc(NC(=O)Nc2cccc(C(F)(F)F)c2)cc1	HCMV inh -105, HCV inhibitor 11µM, Pf growth 48h 5.2µM (no result: Pf growth 96h)
CCOc1cc(C(=O)CSc2nnc(CNc3ccc(Cl)cc3)o2)ccc1NC(=O)CC	Pf growth 96h inconclusive, HCMV inh -87.2, HCV inhibitor 11.2µM, Pf growth 48h inconclusive
O=C(Cc1ccccc1)N/N=C/c1ccc([N+](=O)[O-])s1	Pf growth 96h 8.3µM, HCV inhibitor 11µM, Pf growth 48h 7.4µM
CCN(CC)c1ccc([C@H]2[C@@H]3CCCC[C@]3(O)CCN2CC(=O)NCc2ccco2)cc1	Pf growth 96h inconclusive, HCMV inh inconclusive, Pf growth 48h 10.4µM
CN(C)c1ccc(/C=N/NC(=O)COc2ccccc2)cc1	none
CN(c1ccccc1)S(=O)(=O)c1cccc(NC(=O)C2=NN(c3ccccc3)C(=O)CC2)c1	HCV inhibitor 16µM (no result: Pf growth 96h, Sm TGR block, SARS PLP yeast, Pf growth 48h)
O=C(CCCCCn1c(=S)[nH]c2ccccc2c1=O)N1CCC2(CC1)OCCO2	Pf growth 48h 8.28µM
CCOc1ccccc1CNc1ncnc2onc(-c3ccc(F)cc3)c12	none (no result: Pf growth 96h, HCV inhibitor, SARS PLP yeast, Pf growth 48h)
CCN(CC)c1ccc(C2C3CCCCC3(O)CCN2CC(=O)N2CCCCC2)cc1 (configuration not stated)	Pf growth 96h inconclusive, Pf growth 48h inconclusive
[Cl][In]([Cl])[Cl]	Pf growth 96h 6.75µM, Pf growth 48h 7.57µM (no result: HCMV inh, HCV inhibitor, Sm TGR block, SARS PLP yeast)
CCCC(=O)NCc1nc2cccnc2n1Cc1ccc(F)cc1	none (no result: Pf growth 96h, HCV inhibitor, SARS PLP yeast, Pf growth 48h)
COC(=O)CCCn1c(-c2ccc(C)cc2)c(C)n2c3c(=O)n(C)c(=O)n(C)c3nc12	none (no result: Pf growth 96h, HCV inhibitor, SARS PLP yeast, Pf growth 48h)
C=C1C(=O)O[C@@H]2C[C@@H](C)[C@@H]3C4OC4C(=O)[C@@]3(C)[C@@H](O)[C@H]12 (some centres not stated)	Pf growth 96h 3.29µM, HCMV inh -79.3, HCV inhibitor inconclusive, Sm TGR block 39.8µM, Pf growth 48h 3.29µM
COc1ccc(NC(=O)C2CCCN(S(=O)(=O)c3ccc4c(c3)CCCC(=O)N4)C2)c(OC)c1 (configuration not stated)	none (no result: Pf growth 96h, HCV inhibitor, SARS PLP yeast, Pf growth 48h)
Nc1ccc(C(=O)Nc2nccs2)cc1	none
N#C/C(=C\c1cccc([N+](=O)[O-])c1)c1nnc2n1CCCCC2	HCMV inh -69
Clc1ccc(OCc2nc(-c3ccccn3)no2)c(Br)c1	HCMV inh -61, HCV inhibitor inconclusive
COc1ccc(/C=C2\SC(=S)N(CCCC(=O)Nc3ccccc3C(=O)O)C2=O)cc1OC	Pf growth 48h inconclusive (no result: HCMV inh)
COc1ccc(C(=O)Nc2ccc(N3CCN(C(=O)c4ccccc4C)CC3)cc2)cc1	Pf growth 96h inconclusive, HCMV inh -82.1, HCV inhibitor 11.2µM, Pf growth 48h inconclusive
CN(C)Cc1nc2ccccc2c(=O)n1Cc1nc(C(C)(C)C)cs1	HCV inhibitor inconclusive, Pf growth 48h 13µM
Cc1ccc(C2C(C#N)=C(N)SC(N)=C2C#N)o1	Sm TGR block 22.4µM (no result: HCMV inh, HCV inhibitor)
CC(=O)Nc1ccc(S(=O)(=O)Nc2ccc(=O)n(Cc3ccc(Cl)c(Cl)c3)c2)cc1	Pf growth 96h inconclusive, Pf growth 48h inconclusive
O=C(CN1CCN(Cc2ccccc2)CC1)N/N=C/c1ccc(Br)s1	HCMV inh -107
O=C(/C=C/Nc1ccccc1)c1ccccc1	Pf growth 96h 7.4µM (no result: Pf growth 48h)
COc1ccc([C@@H]2CC=C(C(=O)O)[C@H](c3ccc(F)cc3)N2S(=O)(=O)c2ccccc2C)cc1	Pf growth 96h inconclusive, Pf growth 48h inconclusive
O=S(=O)(Nc1cc2nc3ccccc3nc2n1Cc1ccccc1)c1ccc(Cl)cc1	Pf growth 96h 0.828µM, HCMV inh -90.7, HCV inhibitor inconclusive, Pf growth 48h 1.31µM
COc1cc(CNCc2ccncc2)cc(Br)c1OCc1ccccc1F	HCMV inh -90, HCV inhibitor inconclusive
COc1ccc2[nH]c3c(c2c1)CCN1C(=O)C(CC(=O)NC/C=C(\C)CCC=C(C)C)C[C@H](C(=O)N(C(C)C)C(C)C)[C@@]31C (some centres not stated)	HCMV inh -103, HCV inhibitor 6.3µM (no result: Pf growth 96h, Sm TGR block, Pf growth 48h)
CC(=O)O[C@@H]1[C@H]2[C@@H](C[C@@H](C)[C@@H]3C=CC(=O)[C@@]13C)OC(=O)[C@@H]2C	Pf growth 96h inconclusive, Pf growth 48h inconclusive
COc1ccccc1N(C)S(=O)(=O)c1ccc(C(=O)NCC(c2ccco2)N2CCCCC2)cc1 (configuration not stated)	HCV inhibitor 22µM (no result: Pf growth 96h, Sm TGR block, SARS PLP yeast, Pf growth 48h)
COc1cc(Cl)c(C)cc1NC(=O)c1cc(S(=O)(=O)N(C)C)ccc1N1CCCC1	Pf growth 96h 2.3µM, HCV inhibitor inconclusive, Pf growth 48h 4.7µM
CC(=O)C1=C(c2ccc(Cl)c(Cl)c2)N(C(C)=O)n2cnnc2S1	HCMV inh -99, Sm TGR block 10µM (no result: Pf growth 96h, HCV inhibitor, SARS PLP yeast, Pf growth 48h)
O=C(N1CCN=C1SCc1cccnc1)C12CC3CC(CC(C3)C1)C2	HCMV inh inconclusive, Pf growth 48h 14.7µM
CCOC(=O)[C@@H]1[C@H]2COc3cc(OC)ccc3[C@@H]2N2C(=O)N(c3ccccc3)C(=O)[C@@]12C	none (no result: Pf growth 96h, Sm TGR block, Pf growth 48h)
CCOC(=O)c1ccccc1NC(=S)N1CCC(C)CC1	Pf growth 48h inconclusive
CCCN1C(=O)CC[C@@H](S(=O)(=O)c2ccccc2)[C@@H]1c1ccc(OC)cc1	none (no result: Pf growth 96h, HCV inhibitor, Sm TGR block, SARS PLP yeast, Pf growth 48h)
COc1ccc(C[C@H]2CN3C(=NC[C@H]3Cc3ccccc3)N2CCNC(=O)c2ccc(C)c(Br)c2)cc1	Pf growth 96h 1.7µM, Pf growth 48h 5.2µM (no result: HCMV inh)
CCCC(C(=O)Nc1ccc(C)c(S(=O)(=O)N2CCOCC2)c1)c1ccccc1 (configuration not stated)	Pf growth 96h inconclusive, HCMV inh inconclusive, Pf growth 48h 10.4µM
CCN(c1cccc(C)c1)S(=O)(=O)c1csc(C(N)=O)c1	none
COc1cc(OC)c(OC)cc1CN(C)CC1CCCN(CCc2ccccc2F)C1 (configuration not stated)	HCV inhibitor 14µM, Pf growth 48h inconclusive
CC(C)=CCC[C@H](C)C[C@@H]1Cc2[nH][nH]c(=O)c2[C@H](c2ccc(Cl)cc2)O1	none (no result: Pf growth 96h, HCV inhibitor, Sm TGR block, SARS PLP yeast, Pf growth 48h)
O=C(CN1CCCCCC1)Nc1ccc(Cl)cn1	Pf growth 96h inconclusive, Sm TGR block 40µM
CCc1ccc2oc(C(=O)Nc3nonc3CC)c(C)c2c1	HCV inhibitor inconclusive
O=C(NCCC(=O)N(Cc1ccco1)Cc1cccs1)c1ccc([N+](=O)[O-])cc1	Pf growth 96h inconclusive
Cc1cc(OCC(O)CNC(C)c2ccccc2)ccc1C(C)C (configuration not stated)	Pf growth 96h inconclusive, HCV inhibitor inconclusive, Pf growth 48h inconclusive
CC(=O)NCc1ccc(C(=O)O)cc1	none
Cc1cccc(C(=O)NNS(=O)(=O)c2ccc(F)cc2)c1	none
COc1ccc(CN(C(=O)c2ccco2)c2ccccc2)cc1	none
C[n+]1ccc(/C=C/c2c[nH]c3ccc(F)cc23)cc1	Pf growth 96h inconclusive, HCMV inh -97, HCV inhibitor 1µM, Pf growth 48h 0.37µM
CC(=O)c1cc(-c2ccc(F)cc2)n(CC(=O)NC2CCC(C)CC2)c1C (configuration not stated)	none (no result: Pf growth 96h, HCV inhibitor, SARS PLP yeast, Pf growth 48h)
